Measurements taken from the supplement of paper PMC10849652.
About 8,800 targets were measured; listed, in parts, are those with a hit and a random draw of the rest. About 0.5% of all pairs of compound and target were hits. Values without a mark were called inactive.

What was measured:
Test in all cases: log2 fold change, soluble protein after heating vs DMSO (PISA); higher = thermal stabilisation; K562 lysate, 10 uM; active = over 0.2 and 3.5 SD of the protein, either way, in both replicates (recomputed)
[1] = compound: CN1CC[C@H](c2c(O)cc(O)c3c(=O)cc(-c4ccccc4Cl)oc23)[C@H](O)C1 [alvocidib]
Outline: (§1)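 Log-two fold change in thermal stability relative to solvent controls is reported from duplicates. For each sample, crude K562 extract from dounce-homogenised pellets in PBS pH 7.4 with 1 mM MgCl2, at 1 mg/mL protein, was treated with 10 μM compound for 30 min. Aliquots heated for 3 min across 48°C-58°C were pooled, brought to 0.5% NP-40 at 4°C and cleared at 21,000xg for 90 min. The supernatant was quantified by TMTpro 16plex LC-MS/MS with channel sums equalised.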

[2] = compound: CN1CCc2c(c3ccccc3n2Cc2ccc(C(=O)NO)cc2)C1 [Tubastatin A]
Outline: as §1

[3] = compound: CNC(=O)C1=CC=CC=C1NC2=NC(=NC=C2Cl)NC3=C(C=C(C=C3)N4CCOCC4)OC
Outline: as §1

[4] = compound: CNC(=O)c1ccc(Nc2ncc(C(F)(F)F)c(NCc3nccnc3N(C)S(C)(=O)=O)n2)cc1 [defactinib]
Outline: as §1

[5] = compound: CNc1nc(-c2ccc3c(N)n[nH]c3c2)cc(N2C[C@@H](C(=O)NC3CCCCC3)CC[C@H]2C)n1
Outline: as §1

[6] = compound: COC(=O)N[C@@H](C)CNc1nccc(-c2cn(C(C)C)nc2-c2cc(Cl)cc(NS(C)(=O)=O)c2F)n1 [encorafenib]
Outline: as §1

[7] = compound: COC(=O)[C@H](CCSC)NC(=O)C1=C(C=C(C=C1)NC[C@H](CS)N)C2=CC=CC=C2
Outline: as §1

[8] = compound: COc1cc(Nc2ncc3c(n2)-c2ccc(Cl)cc2C(c2c(F)cccc2OC)=NC3)ccc1C(=O)O [alisertib]
Outline: as §1

[9] = compound: COc1cc2nc(-c3cc(F)ccc3O)nc(N[C@@H]3CNC[C@H]3C(C)(C)O)c2cc1OC
Outline: as §1

[10] = compound: COc1cc2ncnc(Nc3ccc(F)c(Cl)c3)c2cc1OCCCN1CCOCC1 [gefitinib]
Outline: as §1

[11] = compound: CS(=O)(=O)CCNCc1ccc(-c2ccc3ncnc(Nc4ccc(OCc5cccc(F)c5)c(Cl)c4)c3c2)o1 [lapatinib]
Outline: as §1

[12] = compound: CS(=O)(=O)N1CCN(Cc2cc3nc(-c4cccc5[nH]ncc45)nc(N4CCOCC4)c3s2)CC1 [pictilisib]
Outline: as §1

[13] = compound: C[C@@H](Oc1cc(-c2cnn(C3CCNCC3)c2)cnc1N)c1c(Cl)ccc(F)c1Cl [crizotinib]
Outline: as §1

[14] = compound: C[C@H](C1=CC=C(C=C1)C(=O)NC2=C3C=CNC3=NC=C2)N
Outline: as §1

[15] = compound: C[C@H](Nc1ncnc2nc[nH]c12)c1cc2cccc(Cl)c2c(=O)n1-c1ccccc1 [duvelisib]
Outline: as §1

[16] = compound: Cc1cc(Nc2cc(CN3CCOCC3)c3nc(C)c(Cc4ccc(Cl)cc4F)n3n2)n[nH]1 [gandotinib]
Outline: as §1

[17] = compound: Cc1cc(Nc2cc(N3CCN(C)CC3)nc(Sc3ccc(NC(=O)C4CC4)cc3)n2)n[nH]1 [tozasertib]
Outline: as §1

[18] = compound: Cc1ccc(-n2nc(C(C)(C)C)cc2NC(=O)Nc2ccc(OCCN3CCOCC3)c3ccccc23)cc1 [doramapimod]
Outline: as §1

[19] = compound: Cc1ccc(NC(=O)c2ccc(CN3CC[C@H](N(C)C)C3)c(C(F)(F)F)c2)cc1Nc1nccc(-c2cncnc2)n1 [bafetinib]
Outline: as §1

[20] = compound: Cc1cccc(CC(=O)N2CCc3c2ccc(-c2cn(C)c4ncnc(N)c24)c3F)n1
Outline: as §1

Chain of UniProt Q8IY47 (Q8IY47 whole entry, looked up): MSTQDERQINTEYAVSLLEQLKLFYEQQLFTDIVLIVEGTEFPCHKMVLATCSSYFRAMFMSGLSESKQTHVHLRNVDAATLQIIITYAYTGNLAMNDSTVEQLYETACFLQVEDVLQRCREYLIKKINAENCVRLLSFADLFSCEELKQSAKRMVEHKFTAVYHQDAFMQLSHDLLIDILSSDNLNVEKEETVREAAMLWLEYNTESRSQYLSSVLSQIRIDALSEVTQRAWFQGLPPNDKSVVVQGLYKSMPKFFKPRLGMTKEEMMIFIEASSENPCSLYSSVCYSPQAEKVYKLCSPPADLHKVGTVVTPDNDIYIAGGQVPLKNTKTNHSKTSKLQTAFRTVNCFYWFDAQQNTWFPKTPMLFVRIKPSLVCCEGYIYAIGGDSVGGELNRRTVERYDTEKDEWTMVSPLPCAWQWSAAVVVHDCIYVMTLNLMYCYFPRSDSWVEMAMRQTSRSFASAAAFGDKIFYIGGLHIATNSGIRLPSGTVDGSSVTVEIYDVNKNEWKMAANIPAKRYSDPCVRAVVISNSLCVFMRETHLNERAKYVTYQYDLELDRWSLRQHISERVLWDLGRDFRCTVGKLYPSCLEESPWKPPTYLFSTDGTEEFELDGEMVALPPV
Chain of UniProt Q5T447 (Q5T447 whole entry, looked up): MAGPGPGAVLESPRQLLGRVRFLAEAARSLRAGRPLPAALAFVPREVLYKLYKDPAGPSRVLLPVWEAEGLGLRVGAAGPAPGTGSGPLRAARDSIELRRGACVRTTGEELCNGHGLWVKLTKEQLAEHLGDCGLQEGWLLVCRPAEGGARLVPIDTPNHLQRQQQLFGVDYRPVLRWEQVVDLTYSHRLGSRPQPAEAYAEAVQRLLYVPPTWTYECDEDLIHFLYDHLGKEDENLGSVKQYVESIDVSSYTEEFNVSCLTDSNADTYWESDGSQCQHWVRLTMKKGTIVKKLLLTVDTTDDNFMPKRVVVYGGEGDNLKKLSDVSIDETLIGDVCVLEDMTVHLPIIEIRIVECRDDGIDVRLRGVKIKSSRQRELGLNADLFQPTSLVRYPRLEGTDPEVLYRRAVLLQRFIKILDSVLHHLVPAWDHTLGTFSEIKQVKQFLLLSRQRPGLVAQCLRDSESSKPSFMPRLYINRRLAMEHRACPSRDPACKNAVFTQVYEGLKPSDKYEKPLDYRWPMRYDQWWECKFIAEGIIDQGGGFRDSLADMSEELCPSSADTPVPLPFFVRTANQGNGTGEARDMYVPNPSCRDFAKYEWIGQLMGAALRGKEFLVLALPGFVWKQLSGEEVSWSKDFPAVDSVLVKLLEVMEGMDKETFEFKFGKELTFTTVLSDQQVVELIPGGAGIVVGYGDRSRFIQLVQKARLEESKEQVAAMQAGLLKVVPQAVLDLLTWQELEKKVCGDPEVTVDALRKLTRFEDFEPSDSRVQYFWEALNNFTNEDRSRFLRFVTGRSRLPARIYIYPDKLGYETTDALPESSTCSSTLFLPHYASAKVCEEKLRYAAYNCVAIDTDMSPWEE
Chain of UniProt Q9H0C8 (Q9H0C8 whole entry, looked up): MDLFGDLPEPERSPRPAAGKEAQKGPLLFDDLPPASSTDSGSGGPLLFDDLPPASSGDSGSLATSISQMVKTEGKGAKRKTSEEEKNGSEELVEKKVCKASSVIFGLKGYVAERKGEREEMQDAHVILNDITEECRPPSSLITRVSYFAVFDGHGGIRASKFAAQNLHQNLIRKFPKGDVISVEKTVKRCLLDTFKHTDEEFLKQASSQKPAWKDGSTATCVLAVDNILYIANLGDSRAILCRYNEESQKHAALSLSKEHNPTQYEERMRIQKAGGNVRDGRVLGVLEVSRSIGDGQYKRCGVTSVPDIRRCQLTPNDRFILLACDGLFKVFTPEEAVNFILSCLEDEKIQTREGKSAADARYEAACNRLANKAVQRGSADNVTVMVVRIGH
Chain of UniProt A6NDN3 (A6NDN3 whole entry, looked up): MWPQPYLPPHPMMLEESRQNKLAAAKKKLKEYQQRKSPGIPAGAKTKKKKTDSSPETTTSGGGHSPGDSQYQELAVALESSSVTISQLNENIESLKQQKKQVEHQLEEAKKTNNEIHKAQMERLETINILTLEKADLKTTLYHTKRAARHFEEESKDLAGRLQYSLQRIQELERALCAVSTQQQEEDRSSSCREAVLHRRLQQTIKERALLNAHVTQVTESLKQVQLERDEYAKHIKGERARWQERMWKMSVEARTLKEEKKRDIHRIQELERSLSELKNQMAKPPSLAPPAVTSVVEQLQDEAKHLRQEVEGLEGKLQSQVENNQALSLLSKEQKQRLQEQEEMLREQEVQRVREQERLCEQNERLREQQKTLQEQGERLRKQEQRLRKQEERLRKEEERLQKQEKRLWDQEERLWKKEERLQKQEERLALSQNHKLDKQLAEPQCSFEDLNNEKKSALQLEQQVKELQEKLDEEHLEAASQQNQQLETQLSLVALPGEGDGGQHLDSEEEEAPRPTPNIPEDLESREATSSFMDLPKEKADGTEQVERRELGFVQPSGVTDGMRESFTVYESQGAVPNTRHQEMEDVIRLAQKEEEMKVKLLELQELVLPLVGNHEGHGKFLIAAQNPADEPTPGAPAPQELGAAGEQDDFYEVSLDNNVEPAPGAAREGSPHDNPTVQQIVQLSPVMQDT
Chain of UniProt P23677 (P23677 whole entry, looked up): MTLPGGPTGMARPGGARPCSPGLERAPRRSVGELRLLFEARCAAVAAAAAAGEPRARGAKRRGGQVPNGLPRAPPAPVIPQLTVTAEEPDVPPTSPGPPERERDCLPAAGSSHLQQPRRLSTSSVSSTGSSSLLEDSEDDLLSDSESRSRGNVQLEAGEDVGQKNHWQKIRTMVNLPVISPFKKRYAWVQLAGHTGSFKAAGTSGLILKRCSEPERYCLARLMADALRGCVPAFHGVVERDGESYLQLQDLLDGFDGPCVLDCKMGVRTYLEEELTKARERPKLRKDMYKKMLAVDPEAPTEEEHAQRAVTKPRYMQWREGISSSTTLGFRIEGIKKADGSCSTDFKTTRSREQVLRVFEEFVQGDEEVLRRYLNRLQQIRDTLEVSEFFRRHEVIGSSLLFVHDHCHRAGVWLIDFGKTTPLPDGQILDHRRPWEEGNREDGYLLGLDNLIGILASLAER
Chain of UniProt P62873 (P62873 whole entry, looked up): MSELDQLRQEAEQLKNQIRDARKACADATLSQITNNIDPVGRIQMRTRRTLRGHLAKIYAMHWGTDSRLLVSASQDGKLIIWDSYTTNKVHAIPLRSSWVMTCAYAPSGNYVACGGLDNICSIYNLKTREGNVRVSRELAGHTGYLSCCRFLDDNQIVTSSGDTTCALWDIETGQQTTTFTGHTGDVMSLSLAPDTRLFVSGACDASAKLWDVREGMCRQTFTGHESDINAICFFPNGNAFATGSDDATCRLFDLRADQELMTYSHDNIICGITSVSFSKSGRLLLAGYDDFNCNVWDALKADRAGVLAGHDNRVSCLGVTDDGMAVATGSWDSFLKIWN
Chain of UniProt Q7Z4V5 (Q7Z4V5 whole entry, looked up): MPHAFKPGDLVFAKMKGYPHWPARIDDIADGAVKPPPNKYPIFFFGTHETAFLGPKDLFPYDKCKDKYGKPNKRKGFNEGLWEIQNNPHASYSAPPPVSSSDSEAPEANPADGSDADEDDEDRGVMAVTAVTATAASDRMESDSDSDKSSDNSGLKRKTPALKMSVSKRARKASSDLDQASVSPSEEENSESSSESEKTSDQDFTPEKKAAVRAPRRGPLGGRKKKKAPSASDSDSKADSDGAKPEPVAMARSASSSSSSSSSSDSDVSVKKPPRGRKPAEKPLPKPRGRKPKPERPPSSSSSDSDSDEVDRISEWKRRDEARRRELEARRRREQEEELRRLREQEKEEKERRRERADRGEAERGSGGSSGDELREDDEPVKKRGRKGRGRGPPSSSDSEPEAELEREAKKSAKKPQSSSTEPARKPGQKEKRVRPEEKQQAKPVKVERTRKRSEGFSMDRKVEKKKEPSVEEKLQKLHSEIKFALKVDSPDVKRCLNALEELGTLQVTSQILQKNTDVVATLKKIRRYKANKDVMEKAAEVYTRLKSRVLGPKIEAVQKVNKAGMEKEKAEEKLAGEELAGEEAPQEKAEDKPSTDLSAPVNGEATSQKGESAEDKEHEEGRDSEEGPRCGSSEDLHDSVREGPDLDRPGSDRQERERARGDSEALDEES
Chain of UniProt P35914 (P35914 whole entry, looked up): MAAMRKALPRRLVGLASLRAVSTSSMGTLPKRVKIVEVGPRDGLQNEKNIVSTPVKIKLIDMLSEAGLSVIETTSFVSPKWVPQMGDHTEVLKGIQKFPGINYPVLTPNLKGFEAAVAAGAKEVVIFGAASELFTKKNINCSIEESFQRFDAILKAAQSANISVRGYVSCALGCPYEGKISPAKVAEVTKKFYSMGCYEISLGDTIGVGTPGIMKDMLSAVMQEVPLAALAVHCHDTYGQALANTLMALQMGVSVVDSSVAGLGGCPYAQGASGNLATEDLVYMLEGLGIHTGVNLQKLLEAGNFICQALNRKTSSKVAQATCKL
Chain of UniProt Q8NEC7 (Q8NEC7 whole entry, looked up): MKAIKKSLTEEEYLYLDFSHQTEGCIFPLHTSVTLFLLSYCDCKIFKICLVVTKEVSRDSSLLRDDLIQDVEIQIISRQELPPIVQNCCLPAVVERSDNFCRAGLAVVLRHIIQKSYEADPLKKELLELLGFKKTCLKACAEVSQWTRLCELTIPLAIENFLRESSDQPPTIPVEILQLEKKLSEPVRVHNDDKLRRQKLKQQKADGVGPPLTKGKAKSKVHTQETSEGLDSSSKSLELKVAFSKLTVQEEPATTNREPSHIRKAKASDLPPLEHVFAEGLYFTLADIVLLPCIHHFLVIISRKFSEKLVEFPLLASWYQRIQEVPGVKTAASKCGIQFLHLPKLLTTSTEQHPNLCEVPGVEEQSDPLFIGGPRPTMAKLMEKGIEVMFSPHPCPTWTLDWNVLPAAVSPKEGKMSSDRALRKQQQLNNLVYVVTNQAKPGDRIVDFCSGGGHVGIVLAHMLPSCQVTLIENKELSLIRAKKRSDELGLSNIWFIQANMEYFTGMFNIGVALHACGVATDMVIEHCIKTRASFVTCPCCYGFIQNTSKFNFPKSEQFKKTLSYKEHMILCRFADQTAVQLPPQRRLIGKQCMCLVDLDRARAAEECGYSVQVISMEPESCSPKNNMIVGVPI

Target	log2 fold change [1]	log2 fold change [2]	log2 fold change [3]	log2 fold change [4]	log2 fold change [5]	log2 fold change [6]	log2 fold change [7]	log2 fold change [8]	log2 fold change [9]	log2 fold change [10]	log2 fold change [11]	log2 fold change [12]	log2 fold change [13]	log2 fold change [14]	log2 fold change [15]	log2 fold change [16]	log2 fold change [17]	log2 fold change [18]	log2 fold change [19]	log2 fold change [20]
HECTD3 (UniProt Q5T447)	0.007	-0.047	0.02	0.045	-0.023	0.02	0.11	-0.015	0.002	0.014	-0.047	-0.098	-0.034	-0.001	-0.006	-0.013	0.018	0.056	-0.13	-0.004
GSTCD (UniProt Q8NEC7)	0.03	-0.13	0.055	-0.002	-0.013	0.052	0.138	-0.068	0.002	0	-0.006	-0.015	-0.037	-0.058	0.09	0.036	-0.037	0	-0.053	0.01
INTS8 (UniProt Q75QN2)	-0.011	-0.013	0.083	0.084	0.011	0.098	-0.111	-0.008	-0.033	-0.04	0.028	0.104	-0.046	0.015	-0.051	-0.163	0.04	0.021	-0.142	0.036
ILKAP (UniProt Q9H0C8)	0.056	-0.067	0	0.03	-0.028	-0.002	0.017	0.067	-0.006	0.005	0.04	0.049	0.026	0.022	0.007	-0.052	0.031	0.029	0.001	-0.021
HAUS2 (UniProt Q9NVX0)	0.069	-0.079	0.041	-0.171	-0.047	0.088	0.043	-0.037	0.014	-0.049	-0.033	-0.187	-0.055	0.167	0.049	-0.159	0.067	-0.047	0.005	-0.017
GNB1 (UniProt P62873)	-0.095	0.029	-0.023	-0.028	-0.011	0.007	0.003	-0.023	-0.011	-0.128	0.054	-0.022	-0.106	-0.114	0.003	0.04	-0.023	0.079	0.123	0.04
HMGCL (UniProt P35914)	0.013	-0.012	-0.015	0.059	0.055	0.032	-0.102	-0.031	-0.016	-0.021	-0.005	-0.029	0.012	0.033	0.002	-0.029	0.026	0.008	-0.016	-0.031
GOLGA1 (UniProt Q92805)	-0.027	0.051	0.035	-0.017	0.011	0.028	-0.093	-0.017	-0.18	-0.024	-0.406 (active)	0.007	0.012	0.056	-0.101	0.024	-0.087	0.001	-0.066	-0.025
KBTBD2 (UniProt Q8IY47)	-0.073	0.167	-0.009	-0.013	-0.036	0.018	-0.362 (active)	-0.053	-0.01	0.028	-0.036	-0.019	-0.073	-0.139	-0.01	0.124	-0.056	-0.005	-0.07	0.138
HADHB (UniProt P55084)	-0.046	0.033	0.081	-0.065	-0.03	-0.058	0.072	-0.019	-0.019	0.022	0.1	0.067	0.073	-0.041	0.037	0.138	0.016	0.218	0.014	-0.093
GOLGA6B (UniProt A6NDN3)	-0.019	-0.054	-0.002	0.018	-0.086	-0.048	-0.053	-0.074	0.043	0.065	-0.105	-0.061	-0.193	-0.105	0.121	0.109	0.027	-0.381	-0.04	0
HDGFL2 isoform 2 (UniProt Q7Z4V5)	-0.155	0.011	0.013	-0.008	0.016	-0.004	-0.065	-0.029	0	0.03	0.02	0.027	-0.028	-0.348 (active)	0.037	0.248 (active)	0.018	-0.003	0	0.167
ITPKA (UniProt P23677)	-0.001	-0.194	-0.017	0.017	0.015	-0.021	0.375 (active)	-0.004	0	0.011	-0.043	-0.055	-0.012	-0.012	-0.038	-0.012	0.051	0.016	-0.043	0.051
IARS2 (UniProt Q9NSE4)	0.072	0.021	-0.026	0.004	-0.003	-0.006	0.014	-0.013	-0.011	0.004	-0.023	-0.013	-0.01	0.19	-0.007	-0.057	0.02	0.011	-0.002	-0.049
GOLPH3L (UniProt Q9H4A5)	0.018	-0.083	-0.005	-0.077	0.008	0.063	-0.395 (active)	0.026	-0.059	0.018	0.019	-0.048	-0.106	-0.028	-0.027	-0.05	-0.071	-0.009	-0.146	0.029
HIST2H2AA3 (UniProt Q6FI13)	0.202	0.092	-0.002	-0.032	0.277	-0.027	0.086	-0.097	-0.027	-0.086	0.001	-0.016	0.049	0.555 (active)	-0.044	-0.143	0.022	-0.088	0.159	-0.171
